In the library only some 11% were active in any assay of this set; here they are far more common.
Autophagy HCS = autophagy modulation, high-content screen; MEF GFP-LC3 puncta imaging; test concentration mostly 10 µM; calls only at 10 µM (by protocol); actives 0.98% (n = 190,000);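 active = percentage of spot-positive cells more than 3 SD above its plate mean, without a fluorescence outlier flag or 80% toxicity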;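 note: spot-positive cell cutoff set from DMSO-treated cells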
WT yeast gro inh = growth inhibition of WT yeast, mitochondrial fusion screen | actives 2.1% (n = 190,000) | inhibition, % at 10 µM | mitochondrial fusion phenotypic screen, WT strain; in the data active = inhibition above about 58%; tested in S. cerevisiae
L major viab = inhibitors of Leishmania major promastigote growth | AID 1063 | actives 9% (n = 200,000) | inhibition, % at 10 µM | Leishmania major promastigotes, resazurin fluorescence viability; in the data active = inhibition above about 50%;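 note: promastigotes grown with compound for 44 hours at 28 °C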
INS promoter inh = TRM-6 insulin promoter activity inhibition. TRM-6 cells (human fetal islet line), insulin promoter-eGFP reporter, imaging; reporter expression induced with tamoxifen. inhibition, % at 2 µM. actives 0.9% (n = 130,000);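 active = inhibition above the mean plus 3 SD, with well images judged a real hit on visual review, cut at about 60% in these data, passing the limit was not always enough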
Ins promoter up = MIN6 insulin promoter up-regulation; actives 0.3% (n = 190,000); MIN6 insulin promoter-GFP reporter, high-content imaging; active compounds read high; z-score at 5 µM; AID 1625;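 active = z-score above 3 at 5 µM with at least 500 cells counted in the well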
Numbers without * were called inactive; i = inactive; ? = inconclusive; / = no result shown; + = active, no number.

SMILES	Autophagy HCS	WT yeast gro inh	L major viab	INS promoter inh	Ins promoter up
CCn1c(=O)[nH]c(=O)c2c(N)c(C(=O)c3cc(F)ccc3F)sc21	/	/	/	/	-1.15
CN(C)CCN(C(=O)/C=C/c1cccs1)c1nc2c(F)cc(F)cc2s1	i	25.7	77.0*	7.1	0.32
O=C1C2C3C=CC(C3)C2C(=O)N1c1ccc(N2CCN(c3ccccn3)CC2)c([N+](=O)[O-])c1 (stereo unspecified)	i	-4.5	75.8*	?	-0.56
COc1ccc(Cl)cc1NC(=O)CN(c1ccccc1)S(=O)(=O)N(C)C	i	30.2	99.6*	12.8	-0.5
Cc1cc(Cl)ccc1OCC(=O)N1CCCN(C(=O)COc2ccc(Cl)cc2C)CC1	i	73.0*	91.6*	-60.0	/
CC(C)(CN1CCN(Cc2ccccc2)CC1)NS(=O)(=O)c1ccc(Cl)cc1	/	/	/	/	-0.02
CCOC(=O)c1ccc(NC(=O)COc2ccccc2CNC2CCCC2)cc1	i	6.7	100.4*	/	-1.14
O=c1c2ccccc2nc2n1CC/C2=C\c1ccccc1[N+](=O)[O-]	i	26.9	0.6	/	-0.72
CC1=C(C(N)=O)C(c2cccnc2)n2nc(-c3cccc(C)c3)nc2N1 (stereo unspecified)	i	-13.6	84.6*	44.4	/
COc1cc(/C=C2\SC(=O)N(Cc3ccc(F)cc3)C2=O)cc([N+](=O)[O-])c1O	i	61.7*	-3.7	/	-0.7
CCCC(=O)Nc1cccc(-c2cn3cccnc3n2)c1	i	1.9	90.5*	-46.1	0.12
COc1ccc(N2CCN(Cc3nc4c(c(=O)[nH]c(=O)n4C)n3CC(C)=O)CC2)cc1	/	-22.2	-4.2	/	-0.11
CCN(CC)c1nc(C)c(C(=S)Nc2cc([N+](=O)[O-])ccc2Cl)s1	+	2.3	2.2	/	2.92
CCN1CCN(C(c2ccccc2F)c2nnnn2Cc2ccc3c(c2)OCO3)CC1 (stereo unspecified)	i	26.4	4.4	-21.4	0.1
C=CCCCCCCCCc1nc(=S)[nH][nH]1	i	74.8*	52.8*	-31.0	/
O=c1c2ccccc2nc(SCc2nc3ccccc3s2)n1CCCO	i	7.1	9.7	/	0.92
Cc1ccc(Cn2c(=N)n(CC(=O)c3ccc([N+](=O)[O-])cc3)c3ccccc32)cc1	i	3.6	73.6*	/	?
CN1CCN(CC(C)(C)NS(=O)(=O)c2ccc(Cl)cc2)CC1	i	-1.6	94.3*	/	-0.01
Fc1ccc(NC(=S)N2CCN(c3ncccn3)CC2)cc1	i	3.0	-3.5	/	0.61
COc1ccc(-c2c(NC(=O)c3ccco3)n(C)c3ccccc3c2=O)cc1	i	2.7	-6.0	19.4	0.24
Cc1ccccc1NC(=S)NCCC(c1ccccc1)c1ccccc1	i	78.8*	29.7	/	-0.35
CCOC(=O)c1sc(NC(=O)C(OC(C)=O)c2ccccc2)nc1C (stereo unspecified)	i	1.7	44.2	-11.1	-0.32
Cc1noc(C)c1COc1cccc(C(=O)Nc2ccc(C#N)cc2)c1	i	26.4	82.8*	0.0	-0.5
Fc1cccc(Cc2noc(CN3CCN(C4CCc5ccccc5C4)CC3)n2)c1 (stereo unspecified)	i	26.3	89.5*	10.0	/
COc1ccc(CN2CCc3ccccc3C2)c(OC)c1	/	/	/	/	-0.75
SMILES	Autophagy HCS	WT yeast gro inh	L major viab	INS promoter inh	Ins promoter up
CCOC(=O)C1(Cc2cccc(OC)c2)CCN(Cc2cccnc2)CC1	i	-9.8	55.1*	-20.0	-0.1
Cc1ccc(C(=O)CCNc2ccc(Cl)cc2)o1	i	-4.4	11.4	38.5	/
COc1ccc(OC)c(C2=NNC(=NCc3ccc4c(c3)OCO4)SC2)c1	i	14.8	92.3*	22.2	1.17
CCOC(=O)Cn1nnnc1C(CC)N(Cc1cccs1)Cc1cc2ccc(OC)cc2[nH]c1=O (stereo unspecified)	i	14.4	98.8*	-15.4	-0.13
COCCCNC(=O)CN1C(=O)/C(=C/c2ccccc2)Sc2ccccc21	/	/	/	/	-0.09
O=[N+]([O-])/C=C/c1cc2ccccc2[nH]1	/	/	/	/	-0.92
O=C(NC1CCS(=O)(=O)C1)c1cccc(S(=O)(=O)N2CCCC2)c1 (stereo unspecified)	i	-8.0	-1.5	21.4	0.67
COc1ccc(Cl)c(Cn2c(NCCCN(C)C)nc3c2c(=O)n(C)c(=O)n3C)c1	i	-6.8	99.7*	3.7	0.7
O=C(NCc1ccccc1)Nc1cccn(Cc2ccccc2Cl)c1=O	i	15.7	-3.2	5.3	0.06
CCn1cc(C(=O)NCc2ccco2)c(=O)c2cc(S(=O)(=O)N3CCc4ccccc4C3)ccc21	i	-6.2	97.4*	/	-0.4
O=C(Nc1c2c(nc3ccccc13)CCCC2)c1ccccc1F	i	-22.5	-3.0	64.3*	0.4
c1ccc(OCCOCCN2CCN(C(c3ccccc3)c3ccccc3)CC2)cc1	i	43.8	20.7	-46.7	0.6
CCOC(=O)N1CCC(n2c(=S)[nH]c3cc(OCC)c(OCC)cc3c2=O)CC1	+	14.3	-3.7	11.1	-0.24
Cc1ccc(NC(=O)c2ccccc2-c2ccc(C(F)(F)F)cc2)cc1S(=O)(=O)N1CCOCC1	i	18.1	93.3*	-19.5	-0.55
COc1ccc(CCNC(=O)c2cccc(S(=O)(=O)N3CCCCC3)c2)cc1	i	-3.1	6.4	/	/
Cc1ccc(NC(=O)CC2S/C(=N/N=C/c3c[nH]c4ccccc34)NC2=O)cc1 (stereo unspecified)	i	-2.8	4.9	53.3	0.16
Cc1ccc(N(CCC#N)C(=O)CCl)cc1C	i	-8.6	79.4*	32.4	0.47
COc1ccc(Nc2nnc(SCC(=O)/C=C3/N(C)c4ccccc4C3(C)C)s2)cc1	i	31.4	96.1*	29.7	-4.75
C=CCn1c(SCc2ccc(C#N)cc2)nnc1-c1ccccc1	i	-7.3	-2.2	-73.3	-0.22
CN(C)S(=O)(=O)Oc1cc(Cl)ccc1C(=O)Nc1ccc(F)cc1F	i	-12.2	-0.1	6.7	-0.45
COC(=O)C1=C(C)N(c2ccc(C)c(C)c2)/C(=C/c2cccs2)C1=O	i	5.7	82.5*	/	-0.04
CN(C(=S)NC(=O)CCCOc1ccc(Cl)cc1Cl)c1ccccc1	i	12.8	-1.7	0.0	0.77
Cc1ccc(Nc2c(N)c(=O)oc3ccccc23)cc1	+	-13.7	73.4*	-75.0	/
CC(=O)c1cccc(NC(=O)C(OC(=O)c2ccccc2NS(=O)(=O)c2cccs2)c2ccccc2)c1 (stereo unspecified)	i	-12.3	33.3	-6.7	/
COCCNC(=O)C1CCN(S(=O)(=O)c2c(C)noc2/C=C/c2cccs2)CC1	/	/	/	/	0.94
CCn1nc(C)c(C2C(C#N)=C(N)OC3=C2C(=O)CC(C)(C)C3)c1C (stereo unspecified)	i	6.3	3.9	/	0.84
COc1cc(/C=N/NC(=O)c2ccc(O)cc2)ccc1OCC(=O)N1CC(C)OC(C)C1 (stereo unspecified)	/	/	/	/	0.21
COc1ccc(C2/C=C\CN(S(=O)(=O)c3cccc4cccnc34)CC(=O)N2Cc2ccc(F)cc2)cc1 (stereo unspecified)	/	/	/	/	7.49*
CC(C)(C)c1ccc(OCC(=O)NCCN2CCCC2)cc1	i	/	80.1*	-114.3	1.22
